The source made the active and inactive calls. Unless noted, how the calls were made is not given here.
How the values were obtained:
[1] = compounds binding Alexa647 anti-His antibody – biochemical, small-molecule microarray, 635 nm fluorescence, artefact control for SMM control protein annotation, primary screen (AID 1128); details: higher = more signal;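 further: score merges feature fluorescence with signal-to-noise for each printed compound spot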
[2] = tested on: Human papillomavirus type 1a E7 protein (residues 1-88); experiment: HPV1a E7 small-molecule binders, primary screen, biochemical, small-molecule microarray, residues 1-88, 635 nm (AID 1129); details: small-molecule microarray binding, fluorescence 635 nm; higher = more signal
[3] = molecular target: Focal adhesion kinase 1 (Homo sapiens) (UniProt Q05397); experiment: PTK2 protein binding on printed compound slides – biochemical, small-molecule microarray, 635/667 nm fluorescence, BSA, DTT, primary screen (AID 1130); details: 635 nm fluorescence, higher = more signal;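 further: composite of spot emission at 667 nm and signal to noise over triplicate slides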
[4] = tested on: Fibrinogen (Alexa647-labelled); experiment: Alexa647-fibrinogen binding to printed small molecules – biochemical, small-molecule microarray, 635/667 nm fluorescence, artefact control for SMM control-protein annotation, profiling panel (AID 1131); details: fibrinogen-A647 binding fluorescence, higher = more signal;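 further: z-score merges 667 nm fluorescence with per-spot signal-to-noise over triplicate slides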
[5] = molecular target: Follistatin (Homo sapiens) (UniProt P19883); experiment: FST protein binding to printed compounds – biochemical, small-molecule microarray, 635/667 nm fluorescence, primary screen (AID 1132); details: 635 nm fluorescence, higher = more signal
[6] = molecular target: Fibroblast growth factor 2 (Homo sapiens) (UniProt P09038); experiment: basic fibroblast growth factor binding to printed compounds – biochemical, small-molecule microarray, 635/667 nm fluorescence, primary screen (AID 1133); details: FGF2, fluorescence 635/667, higher = more signal
[7] = JC-1 mitochondrial potential readout, lung cancer cells – cell-based, A549, JC-1 fluorescence, basal, 24 h, 100 nL, profiling panel (AID 1138); details: higher = more signal;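 further: A549 lung adenocarcinoma cells under basal conditions with no added stimulus; test concentration not given here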
Lefty1 = Lefty1 protein binding to printed compounds – biochemical, small-molecule microarray, 635/667 nm fluorescence, primary screen (AID 1139); details: fluorescence 635/667, higher = more signal
[8] = tested on: wheat germ agglutinin (Triticum aestivum), Alexa647-labelled; experiment: Alexa647-WGA lectin binding to printed small molecules – biochemical, small-molecule microarray, 635/667 nm fluorescence, artefact control for SMM control-protein annotation, profiling panel (AID 1140); details: WGA-A647 binding, 635 nm fluorescence, higher = more signal;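 further: score merges 667 nm feature emission with signal to noise over triplicate slides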
[9] = molecular target: Luciferin 4-monooxygenase (Photinus pyralis) (UniProt P08659); experiment: inhibition of purified Photinus pyralis luciferase – biochemical, luminescence, purified enzyme, 2006 set, primary screen (AID 1141); details: purified firefly luciferase, SteadyGlo luminescence, 30 min; higher = more signal, called active from +8 up or from −8 down;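 further: cell-free assay with purified firefly luciferase at 100 ng per well in PBS; test concentration not given here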
[10] = tested on: Wnt5a (protein binding on small-molecule microarray); experiment: small molecules binding Wnt5a protein – biophysical, small-molecule microarray, 635/667 nm fluorescence, primary screen (AID 1142); details: 635 nm fluorescence, higher = more signal;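 further: fluorescence read at 667 nm with signal to noise per printed feature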
[11] = ATP-based viability of Huh7 replicon cells – cell-based, CellTiter-Glo luminescence, basal, 48 h, cytotoxicity control for HCV replication inhibitor project, primary screen (AID 1143); details: higher = more signal, called active from +8 up or from −8 down;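 further: Huh7 hepatoma cells carrying a hepatitis C replication reporter with no stimulus; test concentration not given here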
[12] = Pseudomonas biofilm growth suppression – PAO1 strain, BacTiter-Glo luminescence, LB-PBS, primary screen (AID 1144); details: P. aeruginosa PAO1 biofilm, 12 h, higher = more signal
[13] = basal CRE-LacZ reporter activity in PC12 – cell-based, unstimulated, primary screen (AID 1145); details: no forskolin, luminescence, 4.5 h, higher = more signal, called active from +8 up or from −8 down
[14] = forskolin-driven CRE-LacZ activity in PC12 – cell-based, CRE-LacZ reporter, forskolin-stimulated, primary screen (AID 1146); details: luminescence, 4.5 h, higher = more signal, called active from +8 up or from −8 down;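 further: PC12 cells with 6xCRE LacZ reporter stimulated by forskolin 10 µM; beta-galactosidase reporter signal reflecting CREB driven transcription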
[15] = molecular target: Streptavidin (Streptomyces avidinii) (UniProt P22629); experiment: compounds binding control protein streptavidin – biophysical, small-molecule microarray, 635/667 nm fluorescence, artefact control for SMM compound annotation, primary screen (AID 1147); details: higher = more signal;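 further: signal reflects streptavidin binding to arrayed compounds as a control protein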
[16] = probe aInhba binding on compound microarray – biochemical, small-molecule microarray, 635/667 nm fluorescence, primary screen (AID 1148); details: higher = more signal;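 further: score merges 667nm spot fluorescence with signal-to-noise for antibody binding to printed compounds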
Torsin-1A (Homo sapiens) [17] = molecular target: Torsin-1A (Homo sapiens) (UniProt O14656); experiment: TOR1A wild-type binding on microarray – cell lysate, small-molecule microarray, lysate, 635/667 nm, primary screen (AID 1149); details: COS7 hTOR1A-WT lysate, 635 nm fluorescence, higher = more signal
Torsin-1A (Homo sapiens) [18] = molecular target: Torsin-1A (Homo sapiens) (UniProt O14656); experiment: torsin A mutant lysate binding on microarrays – cell lysate, small-molecule microarray, COS7 lysate, 635/667 nm fluorescence, primary screen (AID 1150); details: COS7 hTOR1A mutant lysate, 635 nm fluorescence, higher = more signal;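 further: score pools 667 nm emission and signal to noise measuring lysate protein binding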
[19] = tested on: Sonic hedgehog protein (Shh); experiment: Sonic hedgehog microarray binding compounds – biochemical, small-molecule microarray, 635/667 nm fluorescence, primary screen (AID 1151); details: 635 nm fluorescence, higher = more signal;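 further: Shh protein binding to compounds spotted on small-molecule microarray slides; score combines spot fluorescence intensity with signal-to-noise across triplicate slides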

Fibroblast growth factor 2 (Homo sapiens), sequence (P09038 whole entry, looked up): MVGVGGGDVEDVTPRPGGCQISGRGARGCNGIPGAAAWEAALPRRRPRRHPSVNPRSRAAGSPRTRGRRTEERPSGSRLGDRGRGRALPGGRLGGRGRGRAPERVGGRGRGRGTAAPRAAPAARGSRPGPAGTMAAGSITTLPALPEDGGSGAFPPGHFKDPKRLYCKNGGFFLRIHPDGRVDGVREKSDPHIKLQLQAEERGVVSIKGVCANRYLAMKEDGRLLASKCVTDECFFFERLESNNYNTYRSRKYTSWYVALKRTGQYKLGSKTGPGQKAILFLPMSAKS
Focal adhesion kinase 1 (Homo sapiens), sequence (Q05397 whole entry, looked up): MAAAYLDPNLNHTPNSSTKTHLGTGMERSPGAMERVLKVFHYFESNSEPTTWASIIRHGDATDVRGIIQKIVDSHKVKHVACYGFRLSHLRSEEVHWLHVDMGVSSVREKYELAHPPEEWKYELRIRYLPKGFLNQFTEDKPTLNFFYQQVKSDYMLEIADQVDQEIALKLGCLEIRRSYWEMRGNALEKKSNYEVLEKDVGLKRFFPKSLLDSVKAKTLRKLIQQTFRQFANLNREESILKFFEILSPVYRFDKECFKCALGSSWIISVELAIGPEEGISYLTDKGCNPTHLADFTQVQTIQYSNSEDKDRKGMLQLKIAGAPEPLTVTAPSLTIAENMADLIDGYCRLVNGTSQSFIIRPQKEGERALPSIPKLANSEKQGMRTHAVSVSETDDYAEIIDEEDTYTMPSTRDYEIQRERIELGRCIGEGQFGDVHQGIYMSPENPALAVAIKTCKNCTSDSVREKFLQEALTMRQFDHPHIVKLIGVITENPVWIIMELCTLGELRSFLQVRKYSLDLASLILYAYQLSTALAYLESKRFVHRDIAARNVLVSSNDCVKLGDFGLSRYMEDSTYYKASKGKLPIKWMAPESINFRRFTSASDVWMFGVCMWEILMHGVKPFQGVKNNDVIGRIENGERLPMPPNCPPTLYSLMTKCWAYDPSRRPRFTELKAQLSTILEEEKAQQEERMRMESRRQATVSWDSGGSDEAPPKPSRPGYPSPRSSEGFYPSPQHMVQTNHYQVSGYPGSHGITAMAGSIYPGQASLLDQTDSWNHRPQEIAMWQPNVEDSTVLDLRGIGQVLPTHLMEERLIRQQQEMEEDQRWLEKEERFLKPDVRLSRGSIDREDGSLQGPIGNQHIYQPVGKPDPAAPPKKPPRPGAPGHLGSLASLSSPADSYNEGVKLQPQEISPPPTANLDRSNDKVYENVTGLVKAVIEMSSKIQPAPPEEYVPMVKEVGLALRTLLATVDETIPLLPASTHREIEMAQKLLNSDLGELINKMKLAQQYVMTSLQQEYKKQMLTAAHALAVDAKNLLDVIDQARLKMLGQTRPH
Torsin-1A (Homo sapiens), sequence (O14656 whole entry, looked up): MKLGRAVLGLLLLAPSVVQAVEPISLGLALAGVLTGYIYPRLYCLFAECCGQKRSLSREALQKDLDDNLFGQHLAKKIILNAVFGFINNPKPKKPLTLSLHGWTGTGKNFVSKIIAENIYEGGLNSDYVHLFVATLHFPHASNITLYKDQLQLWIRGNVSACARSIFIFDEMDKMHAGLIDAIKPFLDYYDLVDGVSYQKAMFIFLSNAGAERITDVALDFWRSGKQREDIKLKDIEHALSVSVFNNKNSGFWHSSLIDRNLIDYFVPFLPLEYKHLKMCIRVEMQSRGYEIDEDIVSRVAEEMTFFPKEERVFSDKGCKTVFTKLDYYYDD
Luciferin 4-monooxygenase (Photinus pyralis), sequence (P08659 whole entry, looked up): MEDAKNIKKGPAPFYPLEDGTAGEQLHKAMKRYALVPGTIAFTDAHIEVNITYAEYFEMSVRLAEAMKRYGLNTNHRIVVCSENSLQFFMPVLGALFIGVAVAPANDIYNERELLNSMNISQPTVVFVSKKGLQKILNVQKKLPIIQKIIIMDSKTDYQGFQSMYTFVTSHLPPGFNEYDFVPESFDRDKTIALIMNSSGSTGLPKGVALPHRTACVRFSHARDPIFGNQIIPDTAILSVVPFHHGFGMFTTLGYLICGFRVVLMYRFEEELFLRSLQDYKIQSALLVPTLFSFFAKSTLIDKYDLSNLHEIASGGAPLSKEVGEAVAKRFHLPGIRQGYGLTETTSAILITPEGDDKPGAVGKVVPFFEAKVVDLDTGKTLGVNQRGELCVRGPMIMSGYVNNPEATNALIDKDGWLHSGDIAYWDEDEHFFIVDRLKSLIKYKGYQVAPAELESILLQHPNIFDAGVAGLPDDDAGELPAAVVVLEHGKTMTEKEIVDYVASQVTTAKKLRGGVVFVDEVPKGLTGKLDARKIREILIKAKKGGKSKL
Streptavidin (Streptomyces avidinii), sequence (P22629 whole entry, looked up): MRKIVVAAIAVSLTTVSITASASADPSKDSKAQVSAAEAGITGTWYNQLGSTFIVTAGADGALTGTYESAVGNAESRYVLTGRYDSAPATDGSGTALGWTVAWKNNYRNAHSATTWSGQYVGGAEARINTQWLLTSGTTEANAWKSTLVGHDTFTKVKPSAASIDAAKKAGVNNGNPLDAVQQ
Follistatin (Homo sapiens), sequence (P19883 whole entry, looked up): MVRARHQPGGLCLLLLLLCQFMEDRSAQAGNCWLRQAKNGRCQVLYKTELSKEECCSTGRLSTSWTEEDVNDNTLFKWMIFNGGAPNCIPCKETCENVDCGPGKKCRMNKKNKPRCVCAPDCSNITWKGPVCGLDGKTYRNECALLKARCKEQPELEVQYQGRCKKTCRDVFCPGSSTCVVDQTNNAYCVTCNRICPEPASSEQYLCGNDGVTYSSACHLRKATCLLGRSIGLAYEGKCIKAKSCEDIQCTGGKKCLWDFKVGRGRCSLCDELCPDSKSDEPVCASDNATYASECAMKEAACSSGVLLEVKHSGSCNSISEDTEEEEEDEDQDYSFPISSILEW

| Compound | composite z-score [1] | composite z-score [2] | composite z-score [3] | composite z-score [4] | composite z-score [5] | composite z-score [6] | z-score [7] | composite z-score (Lefty1) | composite z-score [8] | z-score [9] | composite z-score [10] | z-score [11] | z-score [12] | z-score [13] | z-score [14] | composite z-score [15] | composite z-score [16] | composite z-score (Torsin-1A (Homo sapiens) [17]) | composite z-score (Torsin-1A (Homo sapiens) [18]) | composite z-score [19] |
| --- | --- | --- | --- | --- | --- | --- | --- | --- | --- | --- | --- | --- | --- | --- | --- | --- | --- | --- | --- | --- |
| C[C@@H]1CCC2C(=O)N(Cc3ccccc3)C[C@@H](O)CN2[C@H]1c1ccc(Br)cc1 (stereo not given in full) | 0.737 | 0.0101 | -0.24 | 0.909 | 0.49 | 0.425 | 1.89 | 0.399 | 0.623 | -1.86 (inactive) | -0.412 | -2.02 (inactive) | -1.54 (inactive) | 2.28 (inactive) | -0.284 (inactive) | 0.398 | -0.0719 | 0.866 | 1.42 | 0.228 |
| O=C1CCCC2OC12C(O)CCc1ccccc1 (stereo not given) | 0.259 | -0.0206 | 0.0538 | 0.558 | 0.321 | 0.268 | 0.112 | 0.279 | -0.0681 | -0.443 (inactive) | 0.154 | 0.564 (inactive) | 0.357 (inactive) | 1.18 (inactive) | 0.0396 (inactive) | 0.035 | -0.214 | 0.0994 | -0.0582 | 0.174 |
| CCCCC(=C=CC[C@H](O)c1ccccc1OCCO)C[C@H](O)COCc1ccccc1 | -1.29 | -0.138 | 0.329 | -0.256 | 0.103 | 0.189 | 0.544 | -0.0107 | -0.142 | -0.676 (inactive) | -0.0702 | -1.41 (inactive) | 1.44 (inactive) | 3.27 (inactive) | 0.571 (inactive) | 0.395 | -0.0523 | 1.08 | 0.259 | 0.0668 |
| CCOC(=O)[C@H](CC(C)C)NC(=O)CCC1CC(OC(=O)NCc2cccc3ccccc23)CC2(CCCC(COC(=O)NCCN3CCOCC3)O2)O1 (stereo not given in full) | 0.804 | 1.17 | 0.465 | 0.356 | 0.68 | 0.685 | 0.154 | 0.551 | 0.255 | 1.03 (inactive) | 0.201 | -0.293 (inactive) | -0.677 (inactive) | -0.164 (inactive) | 1.14 (inactive) | 0.308 | -0.0494 | 0.0423 | 0.765 | 0.717 |
| CC(CCC(=O)OC[C@H]1O[C@H](C#Cc2ccccc2)C=C[C@@H]1Oc1ccc(C)cc1)=NOC[C@@H](O)[C@H]1O[C@@H]2OC(C)(C)O[C@@H]2[C@H]1O | 0.418 | -0.106 | 0.0116 | -0.38 | -0.382 | -0.448 | 0.343 | 0.131 | -0.604 | 0.29 (inactive) | -0.598 | -0.416 (inactive) | -0.025 (inactive) | 0.099 (inactive) | 0.0046 (inactive) | -0.564 | -0.178 | -0.526 | -0.617 | -0.108 |

Source: PubChem BioAssay
